In PubChem BioAssay AID504834 (National Center for Advancing Translational Sciences (NCATS), 2011):
About 22,000 (6.9%) of roughly 320,000 compounds were called active. Another 27% or so got no clear call; they are omitted. The call rests on the fitted dose curve; in most records, active means well fitted inhibition curve with a large enough effect; inconclusive means small, poorly fitted or top-dose-only effect, or another doubt; inactive means no such curve, though single readings can be large or run the other way. This excerpt belongs to a sample that is enriched for actives.

Test: Primary qHTS for delayed death inhibitors of the malarial parasite plastid, 96 hour incubation
Details: P. falciparum luciferase reporter growth; series mostly up to 28.7 µM; activity change, negative = inhibition: at the top concentration
Outline: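 Luminescence readout: decreased luciferase signal marks inhibited growth of reporter-expressing P. falciparum in infected red cells (2% hematocrit, 0.05% parasitemia final), exposed to compound two generations (96 h, 37 C, 5% CO2).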
On the % scale 0 is the no-effect control and ±100 the full control effect; potency means the concentration at half of the fitted maximal effect.

Row | SMILES | activity change, negative = inhibition | Potency
1 | Cc1cccc(N2CCN(C(=O)c3cccc(S(=O)(=O)N4CCc5ccccc5C4)c3)CC2C)c1 (stereo not given) | – | 11.7 µM (active)
2 | CCOc1ccc2[nH]c(C(=O)N/N=C/c3cccc(OC)c3OC)cc2c1 | 17.8% (inactive) | –
3 | O=C(O)c1ccccc1N=N/C(=N/Nc1cc(S(=O)(=O)O)ccc1O)c1ccccc1 | 15.8% (inactive) | –
4 | CSCCC(=O)N1CCCC(CNC(=O)c2ccccc2Cl)C1 (stereo not given) | 0% (inactive) | –
5 | COc1ccccc1NC(=O)CCC(=O)N1CC(C)Oc2ccc(C)cc21 (stereo not given) | 7.94% (inactive) | –
6 | COc1cccc(/C=N/Nc2cc(C)nc(-c3ccccc3O)n2)c1O | – | 0.37 µM (active)
7 | CC(C)Oc1cccc(C(=O)C2CCCN(C3CCOCC3)C2)c1 (stereo not given) | -13.1% (inactive) | –
8 | CC(=O)N1CCc2cc(S(=O)(=O)Nc3ccccc3N3CCN(C)CC3)ccc21 | -21.8% (inactive) | –
9 | COc1ccccc1OCC(=O)Nc1ccccc1C(=O)NC1CC1 | 45.6% (inactive) | –
10 | COCCCNc1nc2ccccc2nc1NS(=O)(=O)c1ccc(F)cc1 | -2.54% (inactive) | –
11 | O=C(CSCc1ccccc1)Nc1ccccc1 | -1.81% (inactive) | –
12 | CN=c1scc(-c2cc(OC)ccc2OC)n1/N=C/c1c(C)[nH]c2ccccc12 | – | 6.57 µM (active)
13 | COc1ccccc1C(=O)NC(CCSC)C(=O)N1CCN(C/C=C/c2ccccc2)CC1 (stereo not given) | – | 11.7 µM (active)
14 | CC(C)(C)OC(=O)NC(Cc1ccccc1)C(=O)NC(CSC1CCCCO1)C(=O)NN (stereo not given) | -13.4% (inactive) | –
15 | CC(=O)CC[C@@H](C)O[C@@H]1OC(C)[C@H](O)CC1O (stereo not given in full) | 103% (inactive) | –
16 | COc1ccc(OC)c(C(C)NC(=S)Nc2ccc(S(=O)(=O)Nc3ncccn3)cc2)c1 (stereo not given) | 59.7% (inactive) | –
17 | CCCc1cc(-c2n[nH]c(=S)n2CC)c2ccccc2n1 | – | 1.65 µM (active)
18 | CCCc1cc(=O)n2[nH]c(C)c(-c3ccc(Cl)cc3)c2n1 | -3.91% (inactive) | –
19 | Cn1c2c(c(=O)n(C)c1=O)C1c3ccccc3OCC1C(C)(C)O2 (stereo not given) | – | 1.65 µM (active)
20 | O=C(c1ccncc1)N1CCN(S(=O)(=O)c2cccc([N+](=O)[O-])c2)CC1 | -3.4% (inactive) | –
21 | Cc1cc(NC(=O)CCC(=O)N(CC(=O)NC2CCCC2)c2ccc(F)cc2)no1 | 40.9% (inactive) | –
22 | CCOc1ccccc1C1CC(c2cccc(NS(C)(=O)=O)c2)=NN1C(=O)c1ccccc1 (stereo not given) | – | 13.1 µM (active)
23 | Cc1cccc(OCCNC(=O)CSc2ccc(C(F)(F)F)cc2[N+](=O)[O-])c1 | 331% (inactive) | –
24 | CCN1CCN(c2ccc(NC(=O)c3cnccn3)cc2)CC1 | -11.3% (inactive) | –
25 | C#CCOCCOCCOCCNc1nc(N2CCN(C(=O)[C@H](CCCCN)n3cc([C@@H](N)C(C)CC)nn3)CC2)nc(N2CCN(C(=O)[C@H](Cc3ccc(O)cc3)n3cc([C@@H](N)C(C)CC)nn3)CC2)n1 (stereo not given in full) | -11.3% (inactive) | –
26 | CCC(=O)c1cc(F)ccc1OCC(=O)Nc1ccc2c(c1)OCCO2 | -52.7% (inactive) | –
27 | COC(=O)[C@@H]1CC(O)CN1C(=O)C12CC3CC(CC(C3)C1)C2 (stereo not given in full) | 31.1% (inactive) | –

Row | SMILES | activity change, negative = inhibition | Potency
28 | O=Cc1cn(Cc2ccccc2)nc1-c1cccnc1 | 10.1% (inactive) | –
29 | Cc1ccc(-c2nnc(SCC(=O)N/N=C/c3cccs3)n2-c2ccc(C)cc2)cc1 | – | 13.1 µM (active)
30 | COc1ccccc1NC(=S)N1CCN(C(c2ccccc2)c2ccccc2)CC1 | 26.1% (inactive) | –
31 | O=C(CCC(=O)n1ncc2ccccc21)NCc1ccccc1Cl | 25.6% (inactive) | –
32 | CN(C)S(=O)(=O)c1ccc(N/C=C(\[N+](=O)[O-])S(=O)(=O)c2ccccc2)cc1 | 49.1% (inactive) | –
33 | CC(/C=C/c1ccco1)=N/NC(=O)C1COc2ccccc2O1 (stereo not given) | -5.91% (inactive) | –
34 | Nc1nnc2c(C(F)(F)F)nc3ccccc3n12 | 37.9% (inactive) | –
35 | COc1ccccc1C(=O)NCC(=O)NCCSc1ccc(Br)cc1 | -14.1% (inactive) | –
36 | NS(=O)(=O)c1ccc(NC(=S)NC(=O)c2cccc(Br)c2)cc1 | – | 13.1 µM (active)
37 | CCOc1cc(C2C(C(=O)c3ccco3)=C(O)C(=O)N2Cc2ccccc2)ccc1O (stereo not given) | 10.9% (inactive) | –
38 | CC(O)c1nc2c(c(=O)n(C)c(=O)n2C)n1C (stereo not given) | 101% (inactive) | –
39 | Cc1ccc(S(=O)(=O)c2nc(NCCCn3ccnc3)sc2Cl)cc1 | – | 6.57 µM (active)
40 | NS(=O)(=O)c1ccc(NC(=O)/C=C/c2ccccc2Cl)cc1 | – | 10.4 µM (active)
41 | Cn1c(=O)[nH]c(=O)c2c1nc(Br)n2CCCCSc1nc2ccccc2o1 | 30.3% (inactive) | –
42 | Cc1cc(C(F)(F)F)nn1CC(=O)N1CCCC1 | 49.1% (inactive) | –
43 | Nc1nc(SCC(=O)Nc2ccc(Cl)cc2C(F)(F)F)n[nH]1 | 14.2% (inactive) | –
44 | COc1ccc(-c2nn(-c3ccccc3)cc2/C=N/Nc2ccccn2)cc1OC | – | 3.7 µM (active)
45 | CCCCn1c(N)c(N(CC(C)C)C(=O)c2cccc(S(=O)(=O)N3CCN(C(C)=O)CC3)c2)c(=O)[nH]c1=O | -22.4% (inactive) | –
46 | Cc1cccc(NC(=O)CN2CCN(CC(=O)NCC3(N4CCCCC4)CCCCC3)CC2)c1C | 1.42% (inactive) | –
47 | C=CC1C(OC2OC(CO)C(O)C(O)C2O)OC=C(C(=O)OC)C1CC1CC(=O)CC(CC(=O)CCc2ccc(O)cc2)O1 (stereo not given) | – | 5.22 µM (active)
48 | CCOC(=O)N1CCN(C(=O)c2ccccc2N(Cc2ccccc2)S(=O)(=O)c2ccc(OC)cc2)CC1 | -7.44% (inactive) | –
49 | Cc1nc2sccn2c(=O)c1S(=O)(=O)NCCc1ccccc1 | 0% (inactive) | –
50 | CCCCn1c(N)c(N(CC(C)C)C(=O)c2cccc(S(=O)(=O)N3CC(C)OC(C)C3)c2)c(=O)[nH]c1=O (stereo not given) | -20.2% (inactive) | –
51 | COc1ccc(-c2cc(=O)oc3cc(OC(C)C(=O)Nc4ccc(CN5CCOCC5)cc4)ccc23)cc1 (stereo not given) | – | 9.28 µM (active)
52 | COc1ccc(Cn2nnc3c(=O)[nH]c(C4CCN(C(=O)c5ccccc5Cl)CC4)nc32)cc1 | 9.4% (inactive) | –
53 | COC(=O)c1sccc1NC(=O)COc1ccc(Cl)cc1 | 8.06% (inactive) | –
54 | Cc1cc(C)n(-c2nnc(N3CCN(c4ccccc4)CC3)nn2)n1 | – | 0.329 µM (active)

Row | SMILES | activity change, negative = inhibition | Potency
55 | Cn1c(SCC(=O)Nc2nccs2)nnc1-c1cccnc1 | 1.62% (inactive) | –
56 | COc1ccccc1C(=O)Nc1ccc(OCc2nnc3c4ccccc4c(C)nn23)cc1 | – | 9.28 µM (active)
57 | CCOC(=O)CN1C(=O)C(=O)c2cc(C)ccc21 | 125% (inactive) | –
58 | COc1ccc2[nH]cc(CCN3C(=O)c4ccc(C(=O)O)cc4C3=O)c2c1 | 33.5% (inactive) | –
59 | CCOC(=O)c1nnn2c3ccccc3c(=O)n(C)c12 | 0% (inactive) | –
60 | COc1ccccc1-c1nnc(SCC(=O)Nc2ccccc2)o1 | 41.6% (inactive) | –
61 | O=C(NCCc1ccc(F)cc1)c1ccc2nccnc2c1 | 351% (inactive) | –
62 | Cc1ccccc1Cn1c2ccccc2c2cnn(CC(=O)NCc3ccco3)c(=O)c21 | -25.7% (inactive) | –
63 | Cc1n[nH]c(=O)c2c(NC(=O)CSc3ccccc3F)oc(C)c12 | 49.4% (inactive) | –
64 | COc1ccc(-c2nnc3n2CCCCC3)cc1 | 32.2% (inactive) | –
65 | CCOc1ccccc1N1CCN(C(=O)c2ccc3[nH]c(C)c(C)c3c2)CC1 | 0% (inactive) | –
66 | Cn1cc(CCC(=O)N2CCCC(C(=O)c3ccc(C(C)(C)C)cc3)C2)cn1 (stereo not given) | 0.855% (inactive) | –
67 | Cc1ccccc1C(OCC(O)CN1CCCCC1CCO)c1ccccc1 (stereo not given) | 144% (inactive) | –
68 | O=C1c2cccc3cccc(c23)C(=O)N1c1cccc(O)c1 | 8.72% (inactive) | –
69 | O=C(NCc1cc(F)cc(C(F)(F)F)c1)C1CCC(=O)N(C2CCCC2)C1 (stereo not given) | -15.9% (inactive) | –
70 | Cc1ccccc1C1CC(c2cccs2)=NN1S(C)(=O)=O (stereo not given) | -23.6% (inactive) | –
71 | COc1ccc(C(=O)C2CCCN(C(=O)c3cnsn3)C2)c(C)c1 (stereo not given) | 12.8% (inactive) | –
72 | CCCc1cc(C(=O)N2CCCC(CO)(CCCc3ccccc3)C2)n(C)n1 (stereo not given) | -2.8% (inactive) | –
73 | CC(=O)Nc1ccc(NC(=O)CCN2C(=O)C3CC=CCC3C2=O)cc1 (stereo not given) | 7.9% (inactive) | –
74 | COc1ccc(/C=C/C(=O)c2ccc(OC)cc2O)cc1 | 0.573% (inactive) | –
75 | COc1ccc(-c2c(C#Cc3ccccc3)c3ccccc3n2C)cc1 | – | 6.57 µM (active)
76 | CCOc1ccc(CN2CCN(Cc3c[nH]c4ccccc34)CC2)cc1 | 0% (inactive) | –
77 | O=C(Nc1ccccc1C(=O)NCC1CCCO1)c1ccccc1F (stereo not given) | -21.2% (inactive) | –
78 | COC(=O)c1cnc(Nc2cc(C)ccc2OC)c2ccccc12 | -10.3% (inactive) | –
79 | CCc1ccc(NC(=O)NC(C)c2ccc3c(c2)OCO3)cc1 (stereo not given) | 10.4% (inactive) | –
80 | COc1ccc(C(=O)Nc2cc(C)c(NC(=O)c3ccccc3OC)cn2)cc1 | -9.94% (inactive) | –
81 | CN(CC1CCCN(CCc2cccc(C(F)(F)F)c2)C1)C(=O)c1ccc2nc[nH]c2c1 (stereo not given) | 15.5% (inactive) | –

Row | SMILES | activity change, negative = inhibition | Potency
82 | CCOC(=O)c1cnc(SC)nc1Sc1ccc(Cl)cc1Cl | – | 9.28 µM (active)
83 | CCOc1ccc(OCc2ccc(C(=O)N(C)c3ccccc3)o2)cc1 | -9.61% (inactive) | –
84 | CCOc1ccc(NC(=O)CC2C(=O)N(c3ccccc3)C(=O)N2CCOC)cc1 (stereo not given) | 35.9% (inactive) | –
85 | Cn1c(N2CCOCC2)c(C=O)c2ccccc21 | 4.33% (inactive) | –
86 | O=C(Nc1ccccc1)/C(=C\c1ccco1)NC(=O)c1ccco1 | 14.6% (inactive) | –
87 | CCOc1ccc(-n2cnc3c(=O)[nH]c(N)nc32)cc1 | 1.24% (inactive) | –
88 | Cc1ccc(C(=O)NCC(=O)NCc2cc(=O)n(C)c(=O)n2C)cc1 | 13.5% (inactive) | –
89 | O=C(Nc1ccc(N2CCCCC2)cc1)c1cc(S(=O)(=O)N2CCOCC2)ccc1F | -9.34% (inactive) | –
90 | COCCNc1ncnc2c1nc1n2CCCC1 | 16.5% (inactive) | –
91 | Cc1ccccc1CSCCNC(=O)c1ccc(N(C)S(=O)(=O)c2ccccc2)cc1 | 5.36% (inactive) | –
92 | Cn1c(=NC(=O)CSCC(=O)N2CCOCC2)sc2ccccc21 | 8.65% (inactive) | –
93 | CC(C)c1c(C(=O)N/N=C/c2ccccc2C(=O)O)nnn1-c1nonc1N | 100% (inactive) | –
94 | COc1nc(N(C)C)nc(N2CC(=O)N(CCNS(=O)(=O)c3ccc(C)cc3)C2=N)n1 | – | 2.33 µM (active)
95 | Cc1c(Cl)c([N+](=O)[O-])nn1CCCC(=O)Nc1cc(Cl)ccc1Cl | -31.1% (inactive) | –
96 | CC1=NNC(=O)C1CC(=O)N/N=C/c1ccncc1 (stereo not given) | 31.8% (inactive) | –
97 | O=C(NCCCc1ccccc1)C1CCC(CNc2c(N3CCCCC3)c(=O)c2=O)CC1 (stereo not given) | -25.3% (inactive) | –
98 | O=C(CNC(=O)C12CC3CC(CC(C3)C1)C2)OCC(=O)N1CCCCC1 | -0.439% (inactive) | –
99 | Cc1cccn2c(=O)nc(SCC(=O)NCc3ccccc3Cl)nc12 | -16.4% (inactive) | –
100 | CC1=NN(C(=O)CCc2ccccc2O)C(O)(C(F)(F)F)C1 (stereo not given) | -3.05% (inactive) | –
101 | OC(c1ccc(Cl)cc1)C(CN1CCOCC1)c1ccccc1 (stereo not given) | – | 2.08 µM (active)
102 | COc1cccc(N2C(=O)C3CCCN3C2c2ccc(F)cc2)c1 (stereo not given) | – | 10.4 µM (active)
103 | COc1ccccc1C(=O)N(Cc1ccc(C)o1)C1CCS(=O)(=O)C1 (stereo not given) | 86.4% (inactive) | –
104 | CCC(=C/c1sc2ccc3ccccc3c2[n+]1C)/C=C1\Sc2ccc3ccccc3c2N1C | – | 9.28 µM (active)
105 | Cc1nc(C(=O)N2CCCC(C(=O)c3ccc(Cl)cc3)C2)cs1 (stereo not given) | 7.81% (inactive) | –
